Rows were chosen to be rich in hits. Some 2.2% of all compounds tested hit in one or more screens of this group.
CHRM4 PAM: potentiates acetylcholine response at human M4 receptor; CHO-K1 hM4/Gqi5, Fluo-8 calcium fluorescence, ACh EC20; 0% = ACh EC20, 100% = maximal ACh; activation, % at 3 µM; P08173; 360,000 tested, 0.4% active;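 active = activation above its plate's cutoff, the mean activation of sample wells plus 3 SD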
Target sequence (P08173 whole entry, looked up): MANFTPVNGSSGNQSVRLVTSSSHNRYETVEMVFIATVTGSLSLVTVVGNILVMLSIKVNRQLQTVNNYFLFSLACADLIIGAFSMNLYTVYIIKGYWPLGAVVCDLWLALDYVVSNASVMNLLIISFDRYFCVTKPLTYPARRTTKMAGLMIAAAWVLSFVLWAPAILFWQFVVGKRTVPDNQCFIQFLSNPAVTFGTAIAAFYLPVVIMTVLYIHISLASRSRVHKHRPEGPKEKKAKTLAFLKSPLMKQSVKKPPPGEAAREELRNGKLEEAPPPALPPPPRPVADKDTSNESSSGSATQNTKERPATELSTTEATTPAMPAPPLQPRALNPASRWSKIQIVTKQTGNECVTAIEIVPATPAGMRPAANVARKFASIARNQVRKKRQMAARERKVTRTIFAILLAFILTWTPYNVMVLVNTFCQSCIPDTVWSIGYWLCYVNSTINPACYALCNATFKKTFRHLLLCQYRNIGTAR
M1 ag: human M1 muscarinic receptor agonism; P11229; CHO-K1 hM1, Fluo-8 calcium fluorescence, agonist mode; 0% DMSO, 100% acetylcholine EC100; activation, % at 3 µM; 360,000 tested, 0.33% active; AID 588814;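 active = activation above the run's mean compound activation plus 3 SD, cut at about 16% in these data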;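 note: peak over basal fluorescence ratio within a 140 s kinetic read after compound addition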
CHRM1 antagonist: antagonists of human M1 muscarinic receptor | CHO-K1 hM1, Fluo-8 calcium fluorescence, ACh EC80 antagonist | AID 588852 | inhibition, % at 3 µM | 360,000 tested, 1.3% active | P11229;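 active = percent inhibition above its own plate's cutoff, namely the mean of that plate's compound wells plus 3 SD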;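 note: peak over basal fluorescence ratio during 140 s after agonist addition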
M4 antag: antagonists of human muscarinic M4 receptor (CHRM4); P08173; CHO-hM4 cells, ACh EC80, Fluo-8 calcium fluorescence; AID 624125; 360,000 tested, 0.73% active; inhibition, % at 3 µM;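 active = inhibition above its plate's cutoff, the mean inhibition of sample wells plus 3 SD, cut at about 27% in these data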
CHRM1 PAM: positive allosteric modulators of human M1 muscarinic receptor; CHO-K1 hM1, Fluo-8 calcium fluorescence, ACh EC20; 0% = ACh EC20, 100% = maximal ACh; activation, % at 3 µM; 360,000 tested, 0.088% active; AID 588819; in the data active = activation above about 19%, passing the limit was not always enough
M4 ag: CHRM4 agonism in calcium assay; activation, % at 3 µM; 360,000 tested, 0.14% active; CHO-K1 hM4/Gqi5, Fluo-8 calcium fluorescence; vehicle 0%, full acetylcholine response 100%; P08173;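 active = activation above the run mean over all test wells plus 3 SD, cut at about 32% in these data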;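 note: peak over basal fluorescence ratio per well then scaled between controls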
Numbers stand for hits.

CCC(CC)C(=O)OCC(=O)C1(O)CCC2C3CCC4=CC(=O)CCC4(C)C3C(O)CC21C (configuration not stated) was read as CHRM4 PAM inactive, M1 ag inactive, CHRM1 antagonist 68, M4 antag inactive, CHRM1 PAM inactive and M4 ag inactive.
`O=C1Nc2ccc(Cl)cc2C(=O)C1(F)c1ccccc1` (configuration not stated) gave CHRM4 PAM inactive, M1 ag inactive, CHRM1 antagonist inactive, M4 antag inactive, CHRM1 PAM inactive and M4 ag inactive.
COC(=O)CC1=C(C(=O)OC)C(c2cccc(OCC(N)=O)c2)C(C#N)=C(N)O1 (configuration not stated) was read as CHRM4 PAM inactive, M1 ag inactive, CHRM1 antagonist inactive, M4 antag inactive, CHRM1 PAM inactive and M4 ag inactive.
For CCCCNC(=S)N(C)/N=C/c1ccc(OCC(=O)Nc2c(C)cc(C)cc2C)c(OC)c1 the results were CHRM4 PAM inactive, M1 ag inactive, CHRM1 antagonist inactive, M4 antag inactive, CHRM1 PAM inactive and M4 ag inactive.
`Cc1cc(C)c2c(=O)n(CC(=O)Nc3cccc(F)c3)sc2n1` gave CHRM4 PAM inactive, M1 ag inactive, CHRM1 antagonist inactive, M4 antag inactive, CHRM1 PAM inactive and M4 ag inactive.
Screening NC(Cc1ccc(F)cc1)c1csc(NC(=O)NC(c2ccccc2)c2ccccc2)n1 (configuration not stated) returned CHRM4 PAM inactive, M1 ag inactive, CHRM1 antagonist inactive, M4 antag 27.8, CHRM1 PAM inactive and M4 ag inactive.
Screening CCCN1CCC(NC(=S)Nc2cccc(Cl)c2Cl)CC1 returned CHRM4 PAM inactive, M1 ag 25.7, CHRM1 antagonist inactive, M4 antag inactive, CHRM1 PAM inactive and M4 ag inactive.
`NC1=NC(=O)/C(=C\c2cccnc2)S1` gave CHRM4 PAM inactive, M1 ag inactive, CHRM1 antagonist inactive, M4 antag inactive, CHRM1 PAM inactive and M4 ag inactive.
`CN(CC(O)CN)CC(O)CN1CCCCC1` (configuration not stated) gave CHRM4 PAM inactive, M1 ag inactive, CHRM1 antagonist inactive, M4 antag inactive, CHRM1 PAM inactive and M4 ag inactive.
`CC(C)Cn1c(-c2ccccc2F)n[nH]c1=S` gave CHRM4 PAM inactive, M1 ag inactive, CHRM1 antagonist inactive, M4 antag inactive, CHRM1 PAM inactive and M4 ag inactive.
CCN(Cc1ccccc1)C(=O)c1nn(-c2ccc(OC)cc2)c(=O)c2c1c1ccccc1n2C was read as CHRM4 PAM inactive, M1 ag inactive, CHRM1 antagonist 22.5, M4 antag inactive, CHRM1 PAM inactive and M4 ag inactive.
For CC(NCc1ccc(S(N)(=O)=O)cc1)C(=O)N1CCc2ccccc21 (configuration not stated) the results were CHRM4 PAM inactive, M1 ag inactive, CHRM1 antagonist inactive, M4 antag inactive, CHRM1 PAM inactive and M4 ag inactive.
For Cc1ccc(S(=O)(=O)Oc2ccc(/C=C(/NC(=O)c3ccccc3)C(=O)Nc3ccccc3)cc2)cc1 the results were CHRM4 PAM inactive, M1 ag inactive, CHRM1 antagonist inactive, M4 antag 28.1, CHRM1 PAM inactive and M4 ag inactive.
Screening COCCNC(=O)CCn1nc(-c2ccc(Cl)cc2)c2ccccc2c1=O returned CHRM4 PAM inactive, M1 ag inactive, CHRM1 antagonist inactive, M4 antag inactive, CHRM1 PAM inactive and M4 ag inactive.
For Nc1ccc(N=Nc2ccccc2)c(N)n1 the results were CHRM4 PAM inactive, M1 ag inactive, CHRM1 antagonist inactive, M4 antag inactive, CHRM1 PAM inactive and M4 ag inactive.
`CCN1CCN(C2CCCCC2NS(=O)(=O)c2ccccc2)CC1` (configuration not stated) gave CHRM4 PAM inactive, M1 ag inactive, CHRM1 antagonist 34.1, M4 antag inactive, CHRM1 PAM inactive and M4 ag inactive.
`O=C(CN1C(=O)COc2ccccc21)NCc1ccc(C(=O)O)cc1` gave CHRM4 PAM inactive, M1 ag inactive, CHRM1 antagonist inactive, M4 antag 28, CHRM1 PAM inactive and M4 ag inactive.

Assay outcomes from PubChem BioAssay.
